Hits are enriched below; roughly 2.9% of the tested compounds scored in any of these assays.
GRK2 aptamer HTS = human GRK2 inhibition via aptamer displacement; inhibition of aptamer binding, % at 10 µM; 330,000 tested, 0.59% active; AID 488847; bead flow cytometry, FAM-aptamer displacement from GRK2; P25098;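 active = inhibition of aptamer binding above 40%, roughly 3 SD of noise, on plates passing a quality check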;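 also: median bead fluorescence of bound FAM aptamer so fluorescent compounds give negative values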
MEKK2 WT-MEK5 = raises or lowers MEK5 binding to wildtype human MEKK2 PB1 domain. Q9Y2U5. bead flow cytometry, Alexa488-MEK5 binding to MEKK2 WT; actives lie on both sides. binding response (% of control), % at 10 µM. 290,000 tested, 1.1% active. AID 1531; in the data active = binding response below about 67% or above about 130%
B2AR ag = activates human beta-2 adrenergic receptor causing internalization. Am2.2-beta2AR cells, FAP receptor internalization, flow cytometry. response, % (concentration not given with the values). 340,000 tested, 0.43% active;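 active = response above a set limit, near 3 SD of response in nonfluorescent compounds, cut at about 42% in these data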
MEKK3 PB1 HTS = MEKK3-MEK5 PB1 interaction, increase or decrease | Q99759 | bead-based flow cytometry, Alexa488-MEK5 binding to MEKK3; actives lie on both sides; 0 = blocked by unlabeled MEK5, 100 = vehicle | binding response (% of control), % at 10 µM | 290,000 tested, 1.4% active | AID 1529;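 active = binding response more than 3 SD above or below the average of its plate-row segment, actives on both sides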;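 also: Alexa488 bead fluorescence after subtracting the streptavidin-only scavenger bead signal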
Target sequence (Q99759 whole entry, looked up): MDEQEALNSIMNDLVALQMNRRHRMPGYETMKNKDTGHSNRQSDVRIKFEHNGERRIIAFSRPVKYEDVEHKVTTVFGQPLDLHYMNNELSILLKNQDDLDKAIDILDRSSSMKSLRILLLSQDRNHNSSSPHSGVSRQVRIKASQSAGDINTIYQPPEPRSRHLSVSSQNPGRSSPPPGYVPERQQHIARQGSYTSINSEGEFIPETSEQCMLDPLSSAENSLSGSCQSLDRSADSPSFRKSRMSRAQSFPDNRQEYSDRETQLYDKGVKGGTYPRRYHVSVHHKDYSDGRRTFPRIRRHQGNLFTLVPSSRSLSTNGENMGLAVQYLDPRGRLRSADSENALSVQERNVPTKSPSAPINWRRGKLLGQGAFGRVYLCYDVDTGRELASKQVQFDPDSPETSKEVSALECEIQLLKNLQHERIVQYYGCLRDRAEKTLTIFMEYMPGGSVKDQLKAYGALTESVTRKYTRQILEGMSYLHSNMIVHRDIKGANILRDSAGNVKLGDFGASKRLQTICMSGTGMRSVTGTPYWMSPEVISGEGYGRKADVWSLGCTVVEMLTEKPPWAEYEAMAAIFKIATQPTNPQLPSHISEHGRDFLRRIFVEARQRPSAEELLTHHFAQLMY
MEKK2 mut-MEK5 = signal of MEK5 binding to mutant human MEKK2 PB1 domain; bead flow cytometry, Alexa488-MEK5 binding to MEKK2 mutant; percent response, % at 10 µM; 290,000 tested, 0.35% active; AID 1530; in the data active = percent response above about 24%, passing the limit was not always enough
* hit, by the source's call; ? = inconclusive; nt = not tested or not shown; [ ] = another dose, or the depositor's remark.

SMILES	GRK2 aptamer HTS	MEKK2 WT-MEK5	B2AR ag	MEKK3 PB1 HTS	MEKK2 mut-MEK5
CCN1CCN(S(=O)(=O)c2cccc([N+](=O)[O-])c2)CC1	1.0	?	-4.5	?	-45.0
COC(=O)C(Cc1ccc(O)cc1)NC(=O)Cn1cc(C)c(=O)[nH]c1=O (configuration not stated)	nt	nt	0.5	nt	nt
Cn1c(COc2ccc([N+](=O)[O-])cc2)nnc1SCC(=O)NCC1CCCO1 (configuration not stated)	2.0	93.0	2.0	101.0	0.0
NS(=O)(=O)c1ccc(NC(=O)CN2C(=O)c3ccccc3C2=O)cc1	2.0	100.0	2.4	104.0	5.0
CC(N=c1ccccn1C(=O)Nc1ccc(Cl)cc1)c1ccco1 (configuration not stated)	0.0	96.0	nt	99.0	-5.0
O=C(Nc1ccccc1C(=O)NCCCn1ccnc1)c1ccccc1	0.0	105.0	-7.1	101.0	10.0
CSc1cccc(NC(=O)/C=C/c2ccccc2)c1	0.0	107.0	2.1	100.0	-3.0
O=C(O)/C=C/C(=O)Nc1ccc(OC(F)(F)F)cc1	9.0	-3.0*	-0.3	105.0	2.0
CCN(CC)CCNC(=O)c1ccc(NC(=O)c2cn(-c3ccc(F)cc3)nc2-c2cccc(OC)c2)cc1	0.0	222.0*	9.0	108.0	51.0*
CN(CC(=O)NC(=O)NC1CCCCC1)CC(=O)Nc1ccc(OC(F)(F)F)cc1	9.0	nt	11.9	nt	nt
O=C(Nc1cccc(S(=O)(=O)N2CCCCC2)c1)c1ccccn1	1.0	103.0	-10.5	102.0	1.0
Cc1ccc(C(=O)C(c2ccccc2)N2Cc3ccccc3C2=N)cc1 (configuration not stated)	3.0	103.0	80.7*	94.0	-1.0
Cc1nc(N2CCCCC2)c(C#N)c(C)c1[N+](=O)[O-]	0.0	170.0*	-0.1	89.0	-48.0
O=C(COC(=O)COc1ccc(Cl)cc1Cl)NC1CCCC1	nt	nt	1.5	nt	nt
Oc1ccc(/C=N/Nc2ccc(Cl)nn2)c(O)c1O	6.0	83.0	91.5*	89.0	-3.0
O=C(O)c1ccc(Cl)c2c1C1C=CCC1C(c1ccccn1)N2 (configuration not stated)	47.0*	104.0	nt	102.0	6.0
COc1ccc(C(CNC(=O)c2oc3cc(Br)ccc3c2C)N2CCCCC2)cc1 (configuration not stated)	0.0	141.0*	-3.8	107.0	30.0*
Cc1ccccc1NS(=O)(=O)c1ccc(C(=O)N2CCN(S(=O)(=O)c3ccccc3)CC2)cc1	1.0	nt	11.5	nt	nt
COCC(=O)OCC(=O)Nc1cc([N+](=O)[O-])ccc1Cl	nt	89.0	-1.1	95.0	-10.0
O=C(Nc1cccc(F)c1)c1c(O)c2cccc3c2n(c1=O)CCC3	78.0*	89.0	nt	103.0	-3.0
COc1ccc(-n2nc(C(=O)NCC(=O)N3CCCC3)c3ccccc3c2=O)cc1Cl	0.0	104.0	-16.2	104.0	3.0
COCCNC(=O)C(c1ccccc1)N(C(=O)Cn1nnc2ccccc21)c1cccnc1 (configuration not stated)	2.0	110.0	-4.0	108.0	10.0
CNC(=O)Cn1nc(-c2ccc(Cl)cc2)c2ccccc2c1=O	0.0	106.0	0.5	104.0	3.0
COc1ccc(C2CC(=O)C(C(c3ccc(O)cc3)C3C(=O)CC(c4ccc(OC)cc4)CC3=O)C(=O)C2)cc1 (configuration not stated)	52.0*	85.0	nt	97.0	-6.0
COc1ccccc1C(=O)NC(=O)COC(=O)CNC(=O)c1ccc(Cl)c([N+](=O)[O-])c1	4.0	nt	-4.5	nt	nt
SMILES	GRK2 aptamer HTS	MEKK2 WT-MEK5	B2AR ag	MEKK3 PB1 HTS	MEKK2 mut-MEK5
N[C@@H](C(=O)N[C@@H]1C(=O)N2C(C(=O)O)=C(Cl)CS[C@H]12)c1ccccc1	0.0	96.0	-1.8	91.0	-5.0
COc1cc(/C=C(\C#N)c2nc3ccccc3s2)ccc1OCC(=O)Nc1ccccc1	0.0	94.0	76.0*	96.0	-4.0
COC(=O)c1ccc(Cn2cc(/C=C\[N+](=O)[O-])c3ccccc32)o1	2.0	84.0	7.6	97.0	-2.0
COc1cc(/C=N/n2cnnc2)ccc1OCCOc1ccccc1	1.0	93.0	-2.6	91.0	-6.0
Oc1ccc(N=Nc2ccc3c(c2)OCO3)c2ccccc12	78.0*	99.0	nt	102.0	0.0
CC(C)CC(=O)/C(=C\c1ccc(Cl)cc1Cl)n1cncn1	nt	92.0	46.5*	92.0	-3.0
CCOC(=O)c1ccc2c(c1)n(CC)c(/C=C/N(C)c1ccccc1)[n+]2CC	2.0	101.0	-9.0	98.0	-1.0
O=C(O)Cc1ccc(O)cc1	0.0	nt	0.9	nt	nt
CCN(C[C@H]1N[C@@](CC)(C(=O)OC)[C@H]2C(=O)N(Cc3ccccc3)C(=O)[C@@H]12)S(=O)(=O)c1ccc(C(C)(C)C)cc1	3.0	nt	1.0	nt	nt
CC(C)C(=O)NC(NC(=O)C(C)C)c1ccc([N+](=O)[O-])cc1	1.0	-1.0*	8.8	100.0	3.0
O=C(N/N=C/c1ccncc1)c1cccc(NC(=O)c2ccc(Cl)cc2)c1	0.0	66.0	-0.3	54.0*[inhibitor]	-3.0
Cc1nnc(SCC(=O)N2c3ccccc3CC2C)[nH]c1=O (configuration not stated)	7.0	104.0	-2.4	105.0	1.0
O=C(c1ccc(-c2nnc(Nc3cccc(Cl)c3)c3ccccc23)cc1)N1C[C@H]2C[C@H](C1)c1cccc(=O)n1C2	3.0	84.0	74.4*	84.0	-16.0
Cc1ccc(S(=O)(=O)NCCN=Cc2ccc(N(C)C)cc2)cc1	2.0	61.0*[inhibitor]	3.7	99.0	-1.0
CCOc1ccc(CSCCNC(=S)Nc2ccccc2)cc1	2.0	106.0	-7.4	128.0*	0.0
COC(=O)N/N=C/c1cn(CCOc2ccc(OC)cc2)c2ccccc12	0.0	109.0	-18.8	112.0	4.0
O=C(O)c1ccccc1NC1CCCCC1NS(=O)(=O)c1ccccc1 (configuration not stated)	nt	98.0	-0.3	98.0	4.0
Cc1cc(C)n(CCCN2CCC(C(=O)Nc3cccc(-c4cccc(F)c4)c3)CC2)n1	0.0	158.0*	41.2	109.0	25.0*
CCOC(=O)c1c(C)oc2c(F)c(F)c(F)c(F)c2c1=O	2.0	98.0	43.1*	100.0	-4.0
Cc1ccc(NC(=O)C(=Cc2ccc(C(=O)O)cc2)C(=O)Nc2ccc(C)cc2C)c(C)c1	0.0	100.0	15.0	100.0	17.0
CC(C)(C)C(=O)OCCn1c(=O)c2cc3c(=O)n(CCOC(=O)C(C)(C)C)c(=O)c3cc2c1=O	0.0	2.0*[inhibitor]	2.9	2.0*[inhibitor]	-16.0
COc1ccccc1C1CC(c2cccc(NS(C)(=O)=O)c2)=NN1S(=O)(=O)c1ccccc1 (configuration not stated)	0.0	91.0	-1.6	88.0	-14.0
CS(=O)(=O)N1N=C(c2cccs2)CC1c1ccccc1 (configuration not stated)	0.0	0.0*	14.0	95.0	12.0
CCc1ccc2nc3sc(C(=O)N4CCc5ccccc54)c(N)c3cc2c1	0.0	87.0	nt	103.0	59.0*
COc1ccc(C(=Cc2ccccc2[N+](=O)[O-])C(=O)O)cc1	nt	nt	3.5	nt	nt

Assay outcomes: PubChem BioAssay, NMMLSC
